Inconclusive results are not listed. The source made the active and inactive calls. The call rests on the fitted dose curve; in most records, active means well fitted inhibition curve with a large enough effect; inconclusive means small, poorly fitted or top-dose-only effect; inactive means flat fitted curve, though single readings scatter.
Columns and labels:
Experiment in all cases: qHTS profiling for inhibitors of Plasmodium falciparum proliferation (AID 504749); further: nearly all actives have a fitted effect of over 60% in size
Conditions in all cases: P. falciparum in erythrocytes, SYBR Green DNA, 72 h; series mostly up to 28.7 µM
[1] = system: CP252
Outline: (§1)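 Each compound contacts P. falciparum-infected red blood cells for 72 h at 37 C; lysis buffer (Tris, EDTA, saponin, Triton X, SYBR Green I) is added and fluorescence measured next morning; values normalized to controls.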

[2] = system: CP256
Outline: as §1

[3] = system: CP260
Outline: as §1

[4] = system: CP262
Outline: as §1

[5] = system: CP265
Outline: as §1

[6] = system: CP268
Outline: as §1

[7] = system: CP269
Outline: as §1

[8] = system: CP286
Outline: as §1

[9] = system: CP291
Outline: as §1

[10] = system: CP297
Outline: as §1

[11] = system: CP305
Outline: as §1

[12] = system: CP315
Outline: as §1

[13] = system: CP325
Outline: as §1

[14] = system: CP329
Outline: as §1

[15] = system: CP335
Outline: as §1

[16] = system: DFO2036
Outline: as §1

[17] = system: DIV14
Outline: as §1

[18] = system: DIV17
Outline: as §1

[19] = system: DIV30
Outline: as §1

[20] = system: Dd2
Outline: as §1

[21] = system: ECU
Outline: as §1

[22] = system: FAB9
Outline: as §1

[23] = system: GB4
Outline: as §1

[24] = system: HB3
Outline: as §1

[25] = system: ICS
Outline: as §1

[26] = system: JCK
Outline: as §1

[27] = system: N140
Outline: as §1

[28] = system: P94_40
Outline: as §1

[29] = system: PAD
Outline: as §1

[30] = system: PC15
Outline: as §1

[31] = system: PC26
Outline: as §1

[32] = system: PC49
Outline: as §1

[33] = system: SC27B
Outline: as §1

[34] = system: TAB109
Outline: as §1

[35] = system: TAB113
Outline: as §1

[36] = system: TAB165
Outline: as §1

Measured: Potency

CCOC(=O)c1cncn1[C@@H](C)c1ccccc1
inactive: [1] | [2] | [3] | [4] | [5] | [6] | [7] | [8] | [9] | [10] | [11] | [12] | [13] | [14] | [15] | [16] | [17] | [18] | [19] | [20] | [21] | [22] | [23] | [24] | [25] | [26] | [27] | [28] | [29] | [30] | [31] | [32] | [33] | [34] | [35] | [36]
